From PubChem BioAssay (EPA / NIEHS) come the findings set out here.

SMILES strings stand for the structures. “And” between values parts separate entries of the source, which are not always exact repeats. Equal entries are not always repeated. Inconclusive results are not listed. More than one record can exist for a structure, and the calls need not agree. The source made the active and inactive calls. How the source made its calls, unless noted: active means hit-call score of the fitted dose curve at least 0.9, where 1 is the maximum; inactive means score below 0.9.

Assay [1] addresses Nuclear respiratory factor 1 (Homo sapiens) (UniProt Q16656). In words: ATG_NRF1_CIS: Attagene CIS-FACTORIAL HepG2 Assay for human Nuclear Respiratory Factor 1 (NRF1) Orphan Gene (AID 2282987). Particulars: HepG2 NRF1 cis-element reporter, Attagene multiplex; actives raise or lower the signal. The gist of the method:
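HepG2 cells transiently transfected with multiple cis-regulated reporter units, exposed 24 h. Reporter mRNAs measured by RT-PCR, fluorescent labelling, HpaI digestion and capillary electrophoresis; bidirectional fitting against DMSO.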

A short description of assay [2]: ATG_NFI_CIS: Attagene CIS-FACTORIAL HepG2 Assay for human Nuclear Factor I (NFI) (AID 2282989). The note with it: HepG2 cis-regulatory reporter, NFI response element transcription; actives raise or lower the signal. The gist of the method:
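Reporter transcripts were measured by RT-PCR with fluorescent primer extension and capillary electrophoresis 24 h post-treatment. HepG2 cells carried transiently transfected cis-regulated reporter constructs reporting endogenous factor activity; gain or loss fitted against DMSO baseline.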

Assay [3] addresses Myc proto-oncogene protein (Homo sapiens) (UniProt P01106). The assay is described as follows: ATG_Myc_CIS: Attagene CIS-FACTORIAL HepG2 Assay for human Myelocytomatosis (Myc) Proto-Oncogene Transcription Factor (AID 2282990). The note with it: HepG2, Attagene cis-reporter transcription factor activity; actives raise or lower the signal. Put shortly: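 Transiently transfected HepG2 cells bearing cis-promoter reporter units for endogenous transcription factors; 24 h exposure. Reporter mRNA measured by RT-PCR, 6-FAM primer extension, HpaI cut and capillary electrophoresis; bidirectional fit relative to DMSO.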

Assay [4] is described as follows: ATG_NF_kB_CIS: Attagene CIS-FACTORIAL HepG2 Assay for human Nuclear Factor Kappa B (NF-kB) (AID 2282991). Particulars: HepG2 Attagene cis-factorial NF-kB reporter mRNA; actives raise or lower the signal. Put shortly:
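HepG2 cells transfected with cis-promoter-driven reporter units, so endogenous transcription factor activity is measured. Reporter mRNA quantified 24 h after dosing by RT-PCR and capillary electrophoresis, with bidirectional fitting against DMSO.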

A short description of assay [5]: ATG_NRF2_ARE_CIS: Attagene CIS-FACTORIAL HepG2 Assay for human Nuclear Factor Erythroid 2 Related Factor 2 (NFR2) response to Antioxidant Response Elements (ARE) (AID 2282992).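 On AC50: reporter mRNA level measured by RT-PCR and capillary electrophoresis fluorescence.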 Particulars: HepG2 Attagene ARE/NRF2 reporter, transcription factor activity; actives raise or lower the signal. Put shortly: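 Multiplexed reporter mRNA profiling in HepG2 after a 24 h chemical exposure. Curves fitted in both directions relative to DMSO negative control.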

A short description of assay [6]: BSK_3C_uPAR: BioMAP Diversity Plus: 3C Assay for Urokinase-type plasminogen activator receptor (uPAR) Biomarker Activity (AID 2282998). Particulars: BioMAP 3C HUVEC, uPAR biomarker ELISA; actives raise or lower the signal. The gist of the method:
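Cell-surface uPAR on HUVEC (3C system) read by ELISA at 24 h post-treatment, with DMSO as baseline and fitting in both directions. Parallel cultures stained with SRB to flag overt cytotoxicity.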
(In an ELISA, binding on a coated surface is turned into a signal by an enzyme label.)

A short description of assay [7]: BSK_3C_VCAM1: BioMAP Diversity Plus: 3C Assay for Vascular cell adhesion molecule 1 (VCAM1) Biomarker Activity (AID 2282999). Particulars: BioMAP 3C HUVEC, VCAM1 ELISA, cytokine-stimulated; actives raise or lower the signal. The gist of the method: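 Human umbilical vein endothelial cells (3C system), biomarker read by ELISA 24 h after dosing; bidirectional fit against DMSO baseline. Cytotoxicity tracked by SRB total-protein staining in parallel cultures at biomarker time.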

The nature of assay [8]: BSK_4H_Eotaxin3: BioMAP Diversity Plus: 4H Assay for Eotaxin 3 Biomarker Activity (AID 2283000).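 Further: CCL26 protein level quantified by ELISA in parallel with SRB cytotoxicity check.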 The note with it: primary human endothelial cells (HUVEC); actives raise or lower the signal. The gist of the method:
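ELISA quantitation of CCL26 (Eotaxin-3) protein from chemically dosed human vascular endothelial cells at 24 h; increases and decreases both scored relative to DMSO-treated baseline.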

Assay [9] addresses human Peroxisome Proliferator-activated Receptor alpha (PPARa), PPARA (gene 5465) (UniProt Q07869). In words: ATG_PPARa_TRANS: Attagene TRANS-FACTORIAL HepG2 Assay for human Peroxisome Proliferator-activated Receptor alpha (PPARa) (AID 2283001; active means hit-call score of the fitted dose curve at least 0.9, where 1 is the maximum). Put shortly:
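Measures transcriptional activity of an exogenous chimeric PPARa-Gal4 protein in transiently transfected HepG2 cells after 24 h dosing. Reporter mRNA quantified via RT-PCR and capillary electrophoresis; DMSO served as negative control.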

In assay [10] the target is human Peroxisome Proliferator-activated Receptor delta (PPARd), PPARD (gene 5467) (UniProt Q03181). The assay is described as follows: ATG_PPARd_TRANS: Attagene TRANS-FACTORIAL HepG2 Assay for human Peroxisome Proliferator-activated Receptor delta (PPARd) (AID 2283002; active means hit-call score of the fitted dose curve at least 0.9, where 1 is the maximum). Put shortly:
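HepG2 cells transiently transfected with GAL4-UAS multiplexed reporter units driven by exogenous chimeric NR-GAL4 proteins; 24 h compound exposure. Reporter mRNA measured by RT-PCR, 6-FAM primer extension, HpaI digestion and capillary electrophoresis; gain of signal fitted relative to DMSO.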

The target in assay [11] is Peroxisome proliferator-activated receptor gamma (Homo sapiens) (UniProt P37231). The assay is described as follows: ATG_PPARg_TRANS: Attagene TRANS-FACTORIAL HepG2 Assay for human Peroxisome Proliferator-activated Receptor-gamma (PPARg) (AID 2283007; active means hit-call score of the fitted dose curve at least 0.9, where 1 is the maximum). Put shortly: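 HepG2 cells are transiently transfected with GAL4-UAS reporter units driven by chimeric NR-Gal4 fusions and dosed for 24 h. Reporter mRNA is quantified by RT-PCR, 6-FAM labelling, HpaI digestion and capillary electrophoresis. Induction is scored against DMSO.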

In assay [12] the target is Nuclear receptor subfamily 1 group I member 2 (Homo sapiens) (UniProt O75469). The assay is described as follows: ATG_PXR_TRANS: Attagene TRANS-FACTORIAL HepG2 Assay for human Pregnane X Receptor (PXR) (AID 2283008; active means hit-call score of the fitted dose curve at least 0.9, where 1 is the maximum). Put shortly:
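Measures mRNA induction of a GAL4-UAS-driven reporter in human HepG2 cells transiently expressing PXR fused to Gal4, following 24 h treatment. DMSO served as negative control and baseline.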

In assay [13] the target is human Retinoic Acid Receptor gamma (RARg), RARG (gene 5916) (UniProt P13631). In words: ATG_RARg_TRANS: Attagene TRANS-FACTORIAL HepG2 Assay for human Retinoic Acid Receptor gamma (RARg) (AID 2283009; active means hit-call score of the fitted dose curve at least 0.9, where 1 is the maximum). The gist of the method: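 HepG2 cells transiently transfected with multiplexed reporter units expressing chimeric RARg-GAL4 and GAL4-UAS-driven reporters; 24 h compound exposure. Reporter mRNA quantified by RT-PCR with fluorescent labelling and capillary electrophoresis; gain-of-signal fitted relative to DMSO baseline.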

Assay [14] is described as follows: ATG_Oct_MLP_CIS: Attagene CIS-FACTORIAL HepG2 Assay for human Octamer-Binding Transcription Factor (Oct) (AID 2282993). Particulars: HepG2 Attagene cis-factorial Oct reporter, mRNA; actives raise or lower the signal. The gist of the method: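 Readout is reporter transcript level from RT-PCR with fluorescent primer extension and capillary electrophoresis, fitted in both directions against DMSO. Transfected HepG2 reporter units report endogenous factor activity after 24 h dosing.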

For assay [15], the target named is Cellular tumor antigen p53 (Homo sapiens) (UniProt P04637). The assay is described as follows: ATG_p53_CIS: Attagene CIS-FACTORIAL HepG2 Assay for human p53 Transcription Factor (AID 2282994). Particulars: HepG2 p53 cis-element reporter, Attagene mRNA; actives raise or lower the signal. The gist of the method: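 Multiplexed reporter mRNA assay in human HepG2 liver cells; cis-regulated units report endogenous factor activity. Values come from bidirectional curve fitting against DMSO negative control after 24 h treatment.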

Read-out in assay [16]: Intercellular Adhesion Molecule 1 (ICAM1), ICAM1 (gene 3383)
In words: BSK_3C_ICAM1: BioMAP Diversity Plus: 3C Assay for Intercellular Adhesion Molecule 1 (ICAM1) Biomarker Activity (AID 2283003). The note with it: primary human endothelial cells (HUVEC); actives raise or lower the signal. The gist of the method: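 Primary human umbilical vein endothelial cells in the BioMAP 3C system were exposed to chemicals for 24 h, then ICAM-1 was quantified by ELISA. Activity was fitted bidirectionally against the DMSO negative control baseline.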

Assay [17] deals with Retinoic acid receptor alpha (Homo sapiens) (UniProt P10276). In words: ATG_RARa_TRANS: Attagene TRANS-FACTORIAL HepG2 Assay for human Retinoic Acid Receptor alpha (RARa) (AID 2283005; active means hit-call score of the fitted dose curve at least 0.9, where 1 is the maximum). The gist of the method:
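HepG2 transiently transfected with multiplex GAL4-UAS reporter units including a human RARa–GAL4 chimera; 24 h compound exposure. Reporter mRNA quantified by RT-PCR, 6-FAM labeling and capillary electrophoresis; gain of signal versus DMSO.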

Assay [18] in a line: BSK_3C_Proliferation: Cell Proliferation Assessment in the BioMAP Diversity Plus: 3C Assay (AID 2283006). Particulars: primary human endothelial cells (HUVEC). The gist of the method: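 Human umbilical vein endothelial cells were grown sub-confluent and exposed to chemical for 48 h, then fixed with 10% TCA and stained with 0.1% sulforhodamine B; absorbance at 560 nm gave relative cell number, fitted bidirectionally against DMSO baseline.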

Assay [19] in a line: BSK_3C_TissueFactor: BioMAP Diversity Plus: 3C Assay for Tissue Factor Biomarker Activity (AID 2282997). Particulars: BioMAP 3C HUVEC, tissue factor biomarker readout; actives raise or lower the signal. The gist of the method: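 Endothelial monolayers (human umbilical vein, primary) are dosed, incubated 24 h, and assayed for Tissue Factor by ELISA; DMSO serves as negative control for bidirectional fitting.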

For orientation: AC50 means the concentration giving half of the maximal activity seen.

Cellular tumor antigen p53 (Homo sapiens), sequence (P04637 whole entry, looked up): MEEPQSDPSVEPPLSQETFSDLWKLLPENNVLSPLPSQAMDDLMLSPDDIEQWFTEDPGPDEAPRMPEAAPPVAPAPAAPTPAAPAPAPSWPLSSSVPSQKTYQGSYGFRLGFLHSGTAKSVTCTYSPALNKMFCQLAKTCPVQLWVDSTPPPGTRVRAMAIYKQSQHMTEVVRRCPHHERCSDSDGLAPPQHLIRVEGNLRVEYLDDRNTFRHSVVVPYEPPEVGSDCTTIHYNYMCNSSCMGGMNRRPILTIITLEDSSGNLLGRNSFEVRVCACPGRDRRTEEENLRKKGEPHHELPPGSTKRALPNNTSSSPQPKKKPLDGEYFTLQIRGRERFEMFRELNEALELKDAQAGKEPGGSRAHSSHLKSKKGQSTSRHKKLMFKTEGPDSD
Nuclear receptor subfamily 1 group I member 2 (Homo sapiens), sequence (O75469 whole entry, looked up, the tested form may be a part): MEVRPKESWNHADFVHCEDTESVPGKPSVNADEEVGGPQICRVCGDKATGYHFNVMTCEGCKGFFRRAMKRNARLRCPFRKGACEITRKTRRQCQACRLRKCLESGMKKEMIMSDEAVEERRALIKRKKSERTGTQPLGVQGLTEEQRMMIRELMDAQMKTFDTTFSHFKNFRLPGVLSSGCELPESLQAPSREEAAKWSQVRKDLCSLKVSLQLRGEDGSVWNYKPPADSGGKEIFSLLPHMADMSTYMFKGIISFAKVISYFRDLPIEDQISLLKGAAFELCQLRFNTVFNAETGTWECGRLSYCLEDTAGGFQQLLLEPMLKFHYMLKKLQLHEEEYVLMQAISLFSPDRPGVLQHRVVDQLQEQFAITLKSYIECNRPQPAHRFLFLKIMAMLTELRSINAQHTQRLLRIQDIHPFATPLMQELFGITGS
Peroxisome proliferator-activated receptor gamma (Homo sapiens), sequence (P37231 whole entry, looked up, the tested form may be a part): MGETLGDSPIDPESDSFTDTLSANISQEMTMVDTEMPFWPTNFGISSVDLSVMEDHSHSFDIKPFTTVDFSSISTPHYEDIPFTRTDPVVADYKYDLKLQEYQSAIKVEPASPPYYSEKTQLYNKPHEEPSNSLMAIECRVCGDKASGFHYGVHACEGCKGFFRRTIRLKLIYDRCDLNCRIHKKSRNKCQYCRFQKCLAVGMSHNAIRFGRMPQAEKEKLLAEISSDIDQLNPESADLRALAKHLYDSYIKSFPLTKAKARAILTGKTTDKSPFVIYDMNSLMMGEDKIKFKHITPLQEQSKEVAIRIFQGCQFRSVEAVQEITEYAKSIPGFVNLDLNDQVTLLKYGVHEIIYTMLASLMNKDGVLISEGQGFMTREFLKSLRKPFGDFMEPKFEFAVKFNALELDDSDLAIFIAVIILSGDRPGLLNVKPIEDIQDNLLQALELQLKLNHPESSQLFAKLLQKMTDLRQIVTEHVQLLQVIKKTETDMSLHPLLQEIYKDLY
human Peroxisome Proliferator-activated Receptor delta (PPARd), PPARD (gene 5467), sequence (Q03181 whole entry, looked up, the tested form may be a part): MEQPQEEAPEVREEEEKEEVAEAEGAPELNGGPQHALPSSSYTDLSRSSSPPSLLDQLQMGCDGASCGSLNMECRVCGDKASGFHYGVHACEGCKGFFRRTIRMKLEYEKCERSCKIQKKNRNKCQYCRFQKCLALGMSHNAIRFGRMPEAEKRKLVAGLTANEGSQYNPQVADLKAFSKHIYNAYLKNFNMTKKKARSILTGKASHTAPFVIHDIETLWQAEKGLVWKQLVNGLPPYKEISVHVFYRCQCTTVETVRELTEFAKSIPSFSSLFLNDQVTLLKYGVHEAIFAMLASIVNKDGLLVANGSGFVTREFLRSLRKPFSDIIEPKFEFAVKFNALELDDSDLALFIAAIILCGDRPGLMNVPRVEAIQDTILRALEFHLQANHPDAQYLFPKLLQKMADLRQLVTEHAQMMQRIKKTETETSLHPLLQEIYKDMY
Nuclear respiratory factor 1 (Homo sapiens), sequence (Q16656 whole entry, looked up): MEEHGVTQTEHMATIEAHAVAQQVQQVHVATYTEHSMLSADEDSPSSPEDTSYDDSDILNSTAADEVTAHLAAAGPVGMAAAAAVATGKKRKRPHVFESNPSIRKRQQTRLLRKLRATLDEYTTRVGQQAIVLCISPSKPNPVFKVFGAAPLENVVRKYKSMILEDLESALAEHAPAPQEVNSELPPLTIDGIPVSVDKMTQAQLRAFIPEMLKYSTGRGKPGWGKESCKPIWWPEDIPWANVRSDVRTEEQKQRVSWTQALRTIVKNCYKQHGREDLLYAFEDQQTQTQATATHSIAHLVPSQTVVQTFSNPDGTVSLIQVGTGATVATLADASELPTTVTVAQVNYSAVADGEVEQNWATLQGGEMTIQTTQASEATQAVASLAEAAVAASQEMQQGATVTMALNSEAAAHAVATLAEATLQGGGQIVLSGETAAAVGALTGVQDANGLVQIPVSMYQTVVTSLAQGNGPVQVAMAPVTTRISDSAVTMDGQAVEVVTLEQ
Retinoic acid receptor alpha (Homo sapiens), sequence (P10276 whole entry, looked up, the tested form may be a part): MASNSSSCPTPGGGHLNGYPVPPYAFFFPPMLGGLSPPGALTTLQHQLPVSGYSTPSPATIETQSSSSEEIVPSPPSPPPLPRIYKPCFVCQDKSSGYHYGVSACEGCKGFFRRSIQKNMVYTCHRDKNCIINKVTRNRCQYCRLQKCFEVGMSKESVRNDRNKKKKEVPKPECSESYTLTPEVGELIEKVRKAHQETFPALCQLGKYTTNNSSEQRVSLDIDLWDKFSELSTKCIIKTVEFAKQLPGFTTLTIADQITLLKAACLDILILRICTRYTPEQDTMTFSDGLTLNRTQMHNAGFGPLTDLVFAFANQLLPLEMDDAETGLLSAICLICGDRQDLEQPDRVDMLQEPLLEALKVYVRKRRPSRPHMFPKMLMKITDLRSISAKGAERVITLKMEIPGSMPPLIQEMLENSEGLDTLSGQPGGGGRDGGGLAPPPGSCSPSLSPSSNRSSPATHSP
human Peroxisome Proliferator-activated Receptor alpha (PPARa), PPARA (gene 5465), sequence (Q07869 whole entry, looked up, the tested form may be a part): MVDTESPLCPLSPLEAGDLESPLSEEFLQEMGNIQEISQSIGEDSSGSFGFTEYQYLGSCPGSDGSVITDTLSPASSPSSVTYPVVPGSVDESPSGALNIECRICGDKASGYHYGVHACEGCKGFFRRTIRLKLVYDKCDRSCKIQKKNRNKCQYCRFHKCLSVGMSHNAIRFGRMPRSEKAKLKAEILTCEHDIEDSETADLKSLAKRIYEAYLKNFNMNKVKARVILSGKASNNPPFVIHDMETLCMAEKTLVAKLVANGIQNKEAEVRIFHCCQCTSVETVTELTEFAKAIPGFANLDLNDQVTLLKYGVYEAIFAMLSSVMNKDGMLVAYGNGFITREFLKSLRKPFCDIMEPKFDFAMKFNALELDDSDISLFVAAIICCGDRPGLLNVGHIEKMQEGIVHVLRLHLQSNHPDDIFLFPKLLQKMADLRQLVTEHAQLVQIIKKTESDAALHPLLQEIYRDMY
Myc proto-oncogene protein (Homo sapiens), sequence (P01106 whole entry, looked up): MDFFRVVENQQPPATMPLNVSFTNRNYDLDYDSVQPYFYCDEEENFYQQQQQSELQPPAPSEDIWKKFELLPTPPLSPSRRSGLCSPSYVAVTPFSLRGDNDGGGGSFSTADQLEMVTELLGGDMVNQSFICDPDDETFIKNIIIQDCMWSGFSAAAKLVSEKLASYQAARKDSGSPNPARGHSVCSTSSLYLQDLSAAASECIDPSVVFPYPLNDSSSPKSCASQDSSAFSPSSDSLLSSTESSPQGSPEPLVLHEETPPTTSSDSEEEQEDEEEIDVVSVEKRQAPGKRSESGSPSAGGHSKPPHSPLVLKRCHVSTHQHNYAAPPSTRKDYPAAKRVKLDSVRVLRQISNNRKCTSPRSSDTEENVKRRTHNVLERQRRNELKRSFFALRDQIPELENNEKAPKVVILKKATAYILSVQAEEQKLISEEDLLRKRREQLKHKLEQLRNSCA
human Retinoic Acid Receptor gamma (RARg), RARG (gene 5916), sequence (P13631 whole entry, looked up, the tested form may be a part): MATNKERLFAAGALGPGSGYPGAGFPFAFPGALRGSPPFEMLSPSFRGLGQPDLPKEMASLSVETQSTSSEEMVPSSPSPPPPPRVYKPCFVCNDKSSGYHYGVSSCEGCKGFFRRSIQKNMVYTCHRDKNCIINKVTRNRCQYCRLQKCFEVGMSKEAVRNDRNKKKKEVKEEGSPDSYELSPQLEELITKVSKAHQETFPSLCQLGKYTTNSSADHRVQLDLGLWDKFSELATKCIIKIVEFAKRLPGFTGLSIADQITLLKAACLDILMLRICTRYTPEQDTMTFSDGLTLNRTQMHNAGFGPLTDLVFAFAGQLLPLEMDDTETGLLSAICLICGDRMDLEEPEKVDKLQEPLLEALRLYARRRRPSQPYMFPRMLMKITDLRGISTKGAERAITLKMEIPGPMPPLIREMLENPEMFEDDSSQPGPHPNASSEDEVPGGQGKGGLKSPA

For the molecule `C=CC/C=C/C/C=C/C/C=C/C`, the outcome in assay [1], in assay [2], in assay [3], in assay [4], in assay [5] and in [6] was inactive. Further, the result in assay [7], in assay [8], in assay [9], in assay [10], in assay [11] and in assay [12] was inactive. Moreover, the molecule was called inactive in assay [13].
Take `c1ccc(-c2ccccc2-c2ccccc2)cc1`: the outcome in assay [1], in assay [3], in assay [4], in [14], in assay [10] and in assay [11] was inactive. In addition, the AC50 in assay [2] was 100 µM (active); in assay [5], 32.9 µM (active); in [12] it was 27 µM (active).
Regarding `FC(F)(F)C(F)(F)C(F)(F)C(F)(F)C(F)(F)C(F)(F)C(F)(F)C(F)(F)F`, the outcome in assay [1], in assay [2], in [3], in assay [4], in assay [5] and in assay [15] was inactive. The result in assay [6], in assay [7], in [8], in assay [9], in assay [10] and in assay [16] was inactive. Also, the outcome in [17], in assay [18], in [11], in assay [12] and in [13] was inactive.
As to `FC(F)(F)C(F)(F)C(F)(F)C(F)(F)CCI`, the molecule was called inactive in [1], in assay [2], in assay [3], in assay [4], in assay [5] and in assay [14]. The molecule was classed as inactive in assay [15], in assay [19], in assay [6], in assay [7], in [9] and in assay [10]. Further, the result in [17], in assay [18], in assay [11], in assay [12] and in assay [13] was inactive. Moreover, the AC50 in assay [5] is 79.7 µM (active); in assay [11] it was 36.9 µM (active).
Take `O=C(O)C=C(C(F)(F)F)C(F)(F)F`: the call in [1], in assay [2], in [3], in assay [4], in assay [14] and in [6] was inactive. In addition, the molecule was called inactive in assay [9], in assay [10], in [16], in assay [11], in assay [12] and in assay [13]. Also, the AC50 in assay [4] was 68.2 µM (active); in assay [5] it was 1.89 µM (active) and 3.02 µM (active); in [7], 22.4 µM (active) and 8.91 µM (active).
`O=C(CC(=O)C(F)(F)C(F)(F)F)C(F)(F)F`: the result in assay [1], in assay [2], in assay [3], in assay [4], in assay [14] and in [6] was inactive. In addition, the outcome in [7], in assay [8], in assay [9], in assay [10], in assay [16] and in assay [12] was inactive. Also, in [13], the result was inactive. Also, the AC50 was 150 µM (active) in assay [4]; 94.6 µM (active) and 109 µM (active) in [5]; 76.1 µM (active) and 61.2 µM (active) in [11].
Turning to `FC(F)(F)C(F)(F)C(F)(F)C(F)(F)C(F)(F)C(F)(F)C(F)(F)Br`, the result in [1], in [2], in assay [3], in assay [4], in assay [5] and in assay [15] was inactive. Besides, the result in [19], in assay [6], in assay [7], in [8], in [9] and in assay [10] was inactive. For the same molecule, the result in assay [16], in assay [17], in assay [11], in assay [12] and in assay [13] was inactive.
